Holding throughout (assay): NCI-60 one-dose screen, 48 h (100 = growth as untreated, 0 = no growth, -100 = all killed)
In test [1] the test system is RPMI-8226 leukemia. The conditions noted are these: 10 µM unless noted.
Test [2] deals with OVCAR-8 ovarian. The note with it: 10 µM unless noted.
The subject of test [3] is OVCAR-5 ovarian. The note with it: 10 µM unless noted.
Test [4] has as its system OVCAR-4 ovarian. The conditions noted are these: 10 µM unless noted.
Test [5] concerns SK-OV-3 ovarian. The note with it: 10 µM unless noted.
Test [6] has as its system HS 578T breast. The note with it: 10 µM unless noted.
Test [7] concerns NCI/ADR-RES ovarian. The note with it: 10 µM unless noted.
Test [8] has as its system T-47D breast. The conditions noted are these: 10 µM unless noted.
The test system of test [9] is BT-549 breast. The note with it: 10 µM unless noted.
The test system of test [10] is MDA-MB-435 melanoma. The conditions noted are these: 10 µM unless noted.
Test [11] concerns SW-620 colon. The conditions noted are these: 10 µM unless noted.
The subject of test [12] is MCF7 breast. The note with it: 10 µM.
Test [13] deals with HCT-116 colon. The note with it: 10 µM unless noted.
Test [14] has as its system HCC-2998 colon. The conditions noted are these: 10 µM unless noted.
Test [15] has as its system KM12 colon. The conditions noted are these: 10 µM unless noted.
Test [16] relates to IGROV1 ovarian. The conditions noted are these: 10 µM unless noted.
In test [17] the test system is OVCAR-3 ovarian. The note with it: 10 µM unless noted.

Molecules are shown by their SMILES. About 83,000 compounds went through this panel and 20% of them were active in at least one assay; those are over-represented in the sample as a whole.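 In brief: 96-well plates, 48 h treatment, single concentration, percent growth endpoint.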 A number with no mark means an inactive call. The source made the active and inactive calls. How the source made its calls: active means growth percent below 10; inactive means the rest.

Consider `CC(=O)O[C@@H]1/C=C/C(=O)N[C@@H](C)CCC/C=C/[C@@H]2CCC[C@H]21`, for which the growth was 87.5% in test [1]; 99.4% in test [2]; 87.8% in test [3]; 109% in [4]; 103% in test [5]; 133% in test [6]. The growth was 101% in test [7]; 98.6% in [8]; 117% in test [9]; 106% in test [10]; 112% in test [11]; 98.8% in test [12]. Moreover, the growth in test [13] is 104%; in [14] it was 98.5%; in [15] it was 108%.

`COc1cc(/C=C2\CN(C)C/C(=C\c3cc(CN4CCCC4)c(O)c(OC)c3)C2=O)cc(CN2CCCC2)c1O`: the growth in test [1] was 81%; in test [2], 65.5%; in test [3], 94.5%; in test [4], 65.8%; in [16], 82%; in test [17], 50%. Also, the growth in test [6] was 87.8%; in [7], 100%; in test [8] it was 79.7%; in test [9] it was 94.1%; in test [10] it was 67.6%; in test [11] it was 54.5%. The growth in [12] is 26.3%; in [13] it was 40.4%; in [14] it was 96%; in test [15], 48.3%.

With `CCCCC1COc2cccc3c2N1C=C/C3=C\C(=O)N(C)c1ccccc1` (stereo unspecified), the growth in test [1] is 7.39% (active); in test [2] it was 52.9%; in [3], 83.9%; in test [4], 50.7%; in [16], 56.1%; in test [17], 49.2%. The growth in [6] was 78.4%; in test [7], 86.4%; in test [8], 41.6%; in test [9], 50.8%; in [10] it was 69%; in test [11], 73.4%. The growth is 66.7% in test [12], 36.1% in test [13], 71.1% in [14] and 65.2% in test [15].

Consider `CC1=NCC2NC(=O)NC(C)=C12` (stereo unspecified), for which the growth in [1] is 100%; in test [2], 105%; in test [3] it was 97.4%; in test [4] it was 106%; in [16], 97%; in test [17], 105%. The growth in test [6] is 93.6%; in test [7], 106%; in [8], 113%; in test [9], 96.4%; in [10], 98.4%; in test [11], 99.9%. Further, the growth is 111% in [12], 101% in test [13], 113% in test [14] and 104% in test [15].

Regarding `O=c1cc(-c2ccccc2)oc2cc(OCc3cn(Cc4ccc(F)cc4)nn3)cc(OCc3cn(Cc4ccc(F)cc4)nn3)c12`, the growth in [1] is 45.6%; in [2], 12.7%; in test [3], 55.1%; in [4] it was -9.56% (active); in [16] it was 43.5%; in [17] it was 21.2%. In addition, the growth was 20.9% in test [6]; 70.4% in [7]; 40.6% in test [8]; 18.8% in [9]; 40.9% in [10]; 60.3% in test [11]. Further, the growth in test [12] is 53.3%; in test [13], 18.2%; in test [14], 74.1%; in test [15], 43.3%.

Consider `O=C1CCC(N2C(=O)c3cccc(NCCCCCCOc4ccc(Nc5nccc(Nc6ccccc6)n5)cc4)c3C2=O)C(=O)N1` (stereo unspecified), for which the growth in test [1] is 38.5%; in test [2] it was 77.8%; in test [3], 109%; in test [4], 64.6%; in test [16], 72.5%; in test [17] it was 78.8%. The growth in [6] was 98.2%; in test [7], 79.2%; in [8], 39.5%; in test [9], 65.1%; in test [10] it was 75.9%; in test [11], 91%. Moreover, the growth in test [12] was 66.8%; in test [13] it was 77.6%; in [14], 98.4%; in [15], 88.5%.

Turning to `CNCCNc1nc2ccccc2c2c(=O)c3cc(F)ccc3sc12`, the growth is -3.62% (active) in [1]; 17.3% in test [2]; 86.4% in test [3]; 49.1% in [4]; 37.6% in test [16]; 40.4% in test [17]. Also, the growth was 56.9% in test [6]; 62.4% in [7]; -13.4% (active) in [8]; 82.4% in test [9]; -61.1% (active) in test [10]; -63.3% (active) in [11]. For the same compound, the growth in test [12] was -44.5% (active); in test [13], 0.271% (active); in test [14], -41.8% (active); in test [15], -33.8% (active).

Source of the values: PubChem BioAssay (NCI).
